# High-throughput results from PubChem BioAssay.
# Shown are actives, neighbours in structure and some others; about 2.2% of the full set was active somewhere.
# KLF5 inhibitor = KLF5 expression inhibitors, primary screen, DLD-1 cells, luminescence; DLD-1 KLF5 promoter-luciferase reporter; AID 1700, 2009; 290,000 tested, 0.23% active; inhibition, % at 5 µM;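 active = inhibition above a per-plate limit of that plate's mean compound inhibition plus 3 SD, cut at about 60% in these data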;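 also: 0% = DMSO wells and 100% = LY294002 at 200 µM; higher means less KLF5 promoter-driven luciferase light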
# APP transl inh = inhibitors of APP translation via 5'UTR reporter, primary screen, APP 5'UTR luciferase, SH-SY5Y cells | SH-SY5Y APP 5'UTR-luciferase reporter, luminescence | inhibition, % at 2 µM | 190,000 tested, 0.82% active;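 active = inhibition above a set limit, derived from the sample mean plus 3 SD, cut at about 45% in these data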
# BaF3 tox = parental Ba/F3 cell viability inhibition, counter-screen for JAK2V617F inhibitor project, murine pro-B, CellTiter-Glo luminescence; CellTiter-Glo ATP luminescence; inhibition, % at 5.6 µM; 220,000 tested, 1.1% active; AID 1486, 2009;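 active = inhibition above a per-campaign cutoff, the mean inhibition of all tested compounds plus 3 SD, cut at about 27% in these data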;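 also: 0% = DMSO wells and 100% = JAK Inhibitor I control wells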
# Ba/F3 V617F tox = reduced viability of JAK2V617F-dependent Ba/F3 cells, primary screen, JAK2V617F inhibitor project, cell-based, Ba/F3 EpoR-JAK2V617F, luminescence; ATP luminescence; inhibition, % at 5.6 µM; 220,000 tested, 1.1% active;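 active = inhibition above the campaign mean plus 3 SD over all tested compounds, cut at about 24% in these data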;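 also: cytokine-independent growth of Ba/F3 cells driven by EpoR plus mutant JAK2; 0% = DMSO-treated cells and 100% = JAK inhibitor I control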
# aSyn 5UTR inh = MLPCN primary screen, SNCA 5' untranslated region; AID 1813, 2009; alpha-synuclein 5'UTR reporter, inhibitor activity; inhibition, % (tested at 7.5 µM); 300,000 tested, 0.82% active; in the data active = inhibition above about 60%;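 also: H4 neuroglioblastoma cells stably carrying SNCA 5'UTR luciferase fusion; 0% = DMSO wells and 100% = positive control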
# IEC-6 cytotox = cytotoxicity in IEC-6 intestinal epithelial cells, primary screen, cytotoxicity control for KLF5 inhibitor project, cell-based, luminescence; IEC-6 cytotoxicity, luminescence viability; inhibition, % at 5 µM; 290,000 tested, 0.78% active; AID 1825, 2009;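 also: 0% = plate median of test compound wells and 100% = cytotoxic reference compound wells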
# IEC-6 tox confirm = cytotoxic compounds in IEC-6 epithelial cells, confirmation, cytotoxicity control, cell-based, luminescence. 1,900 tested, 63% active. IEC-6 rat intestinal epithelial viability. inhibition, % at 5 µM. shares compounds with IEC-6 cytotox;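 also: 0% = vehicle and 100% = reference cytotoxic drug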
# Numbers without * were called inactive; i = inactive; ? = inconclusive; · = no result given. Rule as the data show it, unless noted: active = inhibition above about 22%; inactive = the rest.
SMILES,KLF5 inhibitor,APP transl inh,BaF3 tox,Ba/F3 V617F tox,aSyn 5UTR inh,IEC-6 cytotox,IEC-6 tox confirm
CC1=NN(C(N)=S)C(=O)C1N=Nc1ccc([N+](=O)[O-])cc1 (stereo not drawn),-69,·,·,·,-41,0,·
O=C(Nc1nc(-c2ccccn2)cs1)c1ccc2c(c1)OCCO2,-99,-110,-2,-1,-2,28*,20
CCCCNc1ncnc2c1cnn2-c1ccccc1,-42,-102,66*,64*,-260,38*,29*
O=C(CCc1ccccc1)Nc1ccc2c(c1)C(=O)OC2,-60,·,·,·,-14,5,·
COc1ccc2c(COC(=O)c3cccc(S(=O)(=O)NCC(C)C)c3)cc(=O)oc2c1,-10,·,·,·,-14,-9,·
Cc1ncc(C(=O)O)c(C(=O)O)c1N,-18,-12,-8,-3,-4,-1,·
CCc1ccccc1NC(=O)N1CCCc2ccccc21,-2,·,·,·,17,2,·
CC1CCCN(S(=O)(=O)c2ccc(C(=O)Nc3nnc(-c4ccco4)o3)cc2)C1 (stereo not drawn),51,·,·,·,57,25*,16
O=C(NCCN1CCOCC1)c1ccc(=O)n(Cc2ccc(Cl)cc2)c1,5,-9,3,-1,24,0,·
CC#CC(=O)N1CCC(CCc2ccccc2)(C(=O)OCC)CC1,6,-12,0,-1,?,27*,12
COc1cccc(N=Nc2ccc(O)c3ncccc23)c1,27,·,·,·,44,30*,11
NNC(=O)c1[nH]c2ccc([N+](=O)[O-])cc2c1-c1ccccc1,-3,·,·,·,-1,91*,-3
Oc1[nH]c2ccccc2c1N=Nc1nc(Nc2ccccc2)nc(N2CCOCC2)n1,-17,·,-12,-1,-2,1,·
CN(C)CCCN(C(=O)COc1ccccc1)c1nc2ccc(F)cc2s1,-30,8,8,2,-21,1,·
CSc1nsc(N/N=C/c2ccccc2)c1C#N,-6,-43,5,0,-150,34*,33*
CC(=O)N1c2ccc(S(=O)(=O)N(C)Cc3ccccc3)cc2CC1C (stereo not drawn),-22,·,·,·,-1,4,·
COc1cc(C(=O)N/N=C/c2coc3ccccc3c2=O)cc(OC)c1OC,-40,·,·,·,20,70*,2
Cc1ccc(-n2c(O)c(/C=C3/C(c4ccccc4)=Nc4ccccc43)c(=O)[nH]c2=O)cc1,28,76*,61*,74*,-4,66*,60*
CC(=O)c1ccc(NC(=O)c2ccc([N+](=O)[O-])o2)cc1,-19,·,·,·,-355,32*,11
NC(=O)c1nc(N2CCOCC2)nc(N2CCOCC2)n1,-19,-3,7,2,9,3,·
CCOc1ccc2[nH]c(C(=O)N/N=C/c3ccccc3OC)cc2c1,60,·,·,·,-116,48*,14
Nc1nc(Nc2ccccc2)nc2ccccc12,-71,-155,15,11,-82,22*,15
Cc1cc(C(=O)CSc2cccc[n+]2[O-])c(C)n1-c1ccc(OC(F)F)cc1,-52,·,-2,4,-103,27*,-1
Oc1ccccc1/C=N/Nc1ccccc1,-6,-38,4,0,-133,1,·
CC(C)c1ccc(NC2CCCN(C(=O)c3ccoc3)C2)cc1 (stereo not drawn),-20,·,·,·,-23,2,·
CC(C)NC(=O)Cn1cc(C(=O)C2CC2)c2ccccc21,3,11,10,-3,6,-9,·
COc1c(F)c(F)c(C(=O)Nc2ccc(-c3nc4ccccc4[nH]3)cc2)c(F)c1F,-28,-33,0,3,-12,27*,5
C/C(=N\NC(=O)CN1CCCCC1)c1cccc([N+](=O)[O-])c1,·,·,·,·,-93,·,·
N#Cc1c(NC(=O)CSc2nc(N)cc(=O)[nH]2)sc2c1CCCCCC2,-15,1,5,0,14,4,·
COc1ccc(CCN2C(=O)c3ccccc3NC2c2cc(Cl)c(O)c(OC)c2)cc1 (stereo not drawn),39,·,·,·,-16,54*,-5
